Here are results for one sequence from publication PMC7862700, “An all-to-all approach to the identification of sequence-specific readers for epigenetic DNA modifications on cytosine”.

Common to all, as to assay: DAPPL (digital affinity profiling via proximity ligation, sequencing); 10 mM Tris-HCl pH 7.5, 50 mM NaCl, 1 mM DTT, 4% glycerol, room temperature, 30 min; GST-TFs on glutathione beads, 16-mer random dsDNA library, 0.1% formaldehyde crosslink after washing; high values mean tight binding
One test deals with T1, FEV (Homo sapiens, UniProt Q99581 1-238).
T1 sequence: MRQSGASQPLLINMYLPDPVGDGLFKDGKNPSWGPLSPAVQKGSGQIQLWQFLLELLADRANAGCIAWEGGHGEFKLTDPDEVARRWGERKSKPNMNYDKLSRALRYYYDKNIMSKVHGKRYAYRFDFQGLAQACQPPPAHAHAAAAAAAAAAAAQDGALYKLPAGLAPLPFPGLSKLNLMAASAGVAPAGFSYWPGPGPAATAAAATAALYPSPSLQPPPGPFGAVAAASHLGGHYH
The following applies: protein: recombinant; tags: N-terminal GST; dsDNA, one strand shown. In outline: (§1)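 Binding signal is defined as a hexamer's read frequency for one factor over its frequency for the tag-only sample. To obtain reads, GST-fused human transcription factors were expressed in yeast, captured on glutathione beads, barcoded with DNA and pooled with that sample. Pools met 200 nmole of a 16-mer random double-stranded DNA library in Tris/NaCl/DTT/glycerol buffer for 30 min at room temperature before washing, 0.1% formaldehyde crosslinking, proximity ligation (BsaI/T4 ligase, 1 h, 37 °C), PCR and Illumina NextSeq500 sequencing.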

The next test addresses ETV5 (Homo sapiens, UniProt P41161 1-510). The following applies: protein: recombinant; tags: N-terminal GST; dsDNA, one strand shown. The method, boiled down:
as §1

The target in another test is HSF1 (Homo sapiens, UniProt Q00613 1-529). The following applies: protein: recombinant; tags: N-terminal GST; chain copies: 3; dsDNA, one strand shown. In outline: as §1
HSF1, sequence (Q00613 whole entry): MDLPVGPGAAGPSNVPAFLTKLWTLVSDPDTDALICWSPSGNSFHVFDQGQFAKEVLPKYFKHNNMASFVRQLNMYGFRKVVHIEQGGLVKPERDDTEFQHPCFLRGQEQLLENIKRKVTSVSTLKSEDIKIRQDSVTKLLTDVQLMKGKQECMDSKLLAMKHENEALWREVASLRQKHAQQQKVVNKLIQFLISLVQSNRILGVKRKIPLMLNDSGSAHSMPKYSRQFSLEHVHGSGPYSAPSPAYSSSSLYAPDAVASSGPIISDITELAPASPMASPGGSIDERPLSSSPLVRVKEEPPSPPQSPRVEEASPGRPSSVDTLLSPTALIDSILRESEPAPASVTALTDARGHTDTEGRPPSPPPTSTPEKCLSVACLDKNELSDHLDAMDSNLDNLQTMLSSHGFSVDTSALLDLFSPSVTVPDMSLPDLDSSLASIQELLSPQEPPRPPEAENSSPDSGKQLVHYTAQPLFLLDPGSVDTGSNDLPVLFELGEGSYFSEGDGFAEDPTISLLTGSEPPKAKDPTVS
A further test addresses T2, SPIC (Homo sapiens, UniProt Q8N5J4 1-248).
T2 sequence: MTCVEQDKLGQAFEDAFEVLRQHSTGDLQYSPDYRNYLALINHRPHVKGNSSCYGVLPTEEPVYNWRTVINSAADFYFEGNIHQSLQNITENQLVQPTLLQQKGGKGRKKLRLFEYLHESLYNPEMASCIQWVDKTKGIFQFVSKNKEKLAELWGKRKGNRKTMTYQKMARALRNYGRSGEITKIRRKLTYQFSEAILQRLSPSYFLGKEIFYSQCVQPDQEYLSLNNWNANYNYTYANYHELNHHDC
The following applies: protein: recombinant; tags: N-terminal GST; dsDNA, one strand shown. The method, boiled down: as §1

A further test addresses ELF4 (Homo sapiens, UniProt Q99607 1-663). Conditions: protein: recombinant; tags: N-terminal GST; dsDNA, one strand shown. The method, boiled down:
as §1

The next test concerns the target T3, ELK4 (Homo sapiens, UniProt P28324-2 1-405).
T3 sequence: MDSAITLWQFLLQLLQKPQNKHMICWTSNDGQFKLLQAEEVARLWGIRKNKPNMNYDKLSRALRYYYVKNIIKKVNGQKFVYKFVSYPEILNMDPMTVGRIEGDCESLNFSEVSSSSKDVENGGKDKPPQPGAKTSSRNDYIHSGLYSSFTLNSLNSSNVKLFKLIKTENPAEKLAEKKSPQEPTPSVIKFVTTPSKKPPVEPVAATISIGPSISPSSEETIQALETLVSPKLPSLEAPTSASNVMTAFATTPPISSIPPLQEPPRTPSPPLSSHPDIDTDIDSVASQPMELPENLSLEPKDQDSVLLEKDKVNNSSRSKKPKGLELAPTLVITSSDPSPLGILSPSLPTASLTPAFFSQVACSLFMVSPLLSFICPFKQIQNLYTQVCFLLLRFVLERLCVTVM
Conditions: protein: recombinant; tags: N-terminal GST; dsDNA, one strand shown. The method, boiled down: as §1

A further test deals with T4, ETV2 (Homo sapiens, UniProt O00321 1-342).
T4 sequence: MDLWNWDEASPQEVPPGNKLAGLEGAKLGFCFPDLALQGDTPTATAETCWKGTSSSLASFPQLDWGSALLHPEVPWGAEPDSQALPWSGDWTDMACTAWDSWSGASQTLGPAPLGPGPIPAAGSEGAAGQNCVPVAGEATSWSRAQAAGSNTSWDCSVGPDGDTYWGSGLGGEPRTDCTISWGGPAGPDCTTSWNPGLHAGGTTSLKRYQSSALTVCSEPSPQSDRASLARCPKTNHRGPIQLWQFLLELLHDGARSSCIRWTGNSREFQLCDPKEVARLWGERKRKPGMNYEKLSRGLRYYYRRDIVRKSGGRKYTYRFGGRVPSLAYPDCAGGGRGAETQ
Conditions: protein: recombinant; tags: N-terminal GST; dsDNA, one strand shown. In outline:
as §1

The target of another test is T5, ELF3 (Homo sapiens, UniProt P78545 1-371).
T5 sequence: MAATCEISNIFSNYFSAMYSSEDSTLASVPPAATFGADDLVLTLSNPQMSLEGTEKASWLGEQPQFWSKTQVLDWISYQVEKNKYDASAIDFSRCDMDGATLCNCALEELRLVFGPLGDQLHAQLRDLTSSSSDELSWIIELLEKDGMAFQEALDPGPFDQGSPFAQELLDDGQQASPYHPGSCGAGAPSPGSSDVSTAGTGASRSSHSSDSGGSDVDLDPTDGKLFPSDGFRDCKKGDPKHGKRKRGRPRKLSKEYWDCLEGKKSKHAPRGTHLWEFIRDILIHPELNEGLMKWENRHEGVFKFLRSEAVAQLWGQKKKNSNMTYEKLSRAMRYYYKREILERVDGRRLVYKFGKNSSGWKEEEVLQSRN
Conditions: protein: recombinant; tags: N-terminal GST; dsDNA, one strand shown. The method, boiled down:
as §1

Another test deals with CRX (Homo sapiens, UniProt O43186 1-299). Conditions: protein: recombinant; tags: N-terminal GST; dsDNA, one strand shown. In outline: as §1
CRX, sequence (O43186 whole entry): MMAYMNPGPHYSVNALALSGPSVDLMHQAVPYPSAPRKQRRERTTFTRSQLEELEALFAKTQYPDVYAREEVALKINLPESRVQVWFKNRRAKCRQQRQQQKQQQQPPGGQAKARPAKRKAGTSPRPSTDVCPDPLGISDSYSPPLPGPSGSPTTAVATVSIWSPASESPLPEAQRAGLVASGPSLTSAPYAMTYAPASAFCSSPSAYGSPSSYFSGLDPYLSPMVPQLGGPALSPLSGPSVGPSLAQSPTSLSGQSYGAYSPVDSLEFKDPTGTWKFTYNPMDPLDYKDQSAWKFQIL
The target of another test is ETV1 (Homo sapiens, UniProt P50549 1-477). The following applies: protein: recombinant; tags: N-terminal GST; dsDNA, one strand shown. The method, boiled down:
as §1

The target of another test is T6, ERF (Homo sapiens, UniProt P50548 1-548).
T6 sequence: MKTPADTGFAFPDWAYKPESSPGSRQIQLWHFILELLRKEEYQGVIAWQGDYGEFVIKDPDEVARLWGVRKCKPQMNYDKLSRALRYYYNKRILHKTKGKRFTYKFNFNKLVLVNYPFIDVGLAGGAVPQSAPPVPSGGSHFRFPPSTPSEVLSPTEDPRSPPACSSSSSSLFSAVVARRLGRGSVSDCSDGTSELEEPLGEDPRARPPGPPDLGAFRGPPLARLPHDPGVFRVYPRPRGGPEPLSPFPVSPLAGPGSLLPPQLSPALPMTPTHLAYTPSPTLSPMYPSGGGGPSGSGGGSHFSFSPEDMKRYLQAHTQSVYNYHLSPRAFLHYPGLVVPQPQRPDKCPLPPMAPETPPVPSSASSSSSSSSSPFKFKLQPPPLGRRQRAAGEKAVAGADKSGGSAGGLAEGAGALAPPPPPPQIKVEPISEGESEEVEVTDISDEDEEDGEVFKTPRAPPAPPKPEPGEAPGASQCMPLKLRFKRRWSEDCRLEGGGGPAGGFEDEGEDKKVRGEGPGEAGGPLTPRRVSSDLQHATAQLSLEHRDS
The following applies: protein: recombinant; tags: N-terminal GST; dsDNA, one strand shown. In outline:
as §1

In a further test the target is T7, ETV3L (Homo sapiens, UniProt Q6ZN32 1-361).
T7 sequence: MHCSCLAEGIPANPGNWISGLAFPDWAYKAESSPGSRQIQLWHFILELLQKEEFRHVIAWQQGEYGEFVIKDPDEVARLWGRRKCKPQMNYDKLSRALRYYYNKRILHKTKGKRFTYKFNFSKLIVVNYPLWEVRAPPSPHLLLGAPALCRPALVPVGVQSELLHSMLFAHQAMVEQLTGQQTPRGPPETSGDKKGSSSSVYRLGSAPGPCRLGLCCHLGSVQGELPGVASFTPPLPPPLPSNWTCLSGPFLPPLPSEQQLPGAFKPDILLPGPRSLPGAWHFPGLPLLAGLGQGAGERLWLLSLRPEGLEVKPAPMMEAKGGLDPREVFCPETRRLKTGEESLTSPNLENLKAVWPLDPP
The following applies: protein: recombinant; tags: N-terminal GST; dsDNA, one strand shown. In outline:
as §1

The next test concerns the target T8, ETS2 (Homo sapiens, UniProt P15036 1-469).
T8 sequence: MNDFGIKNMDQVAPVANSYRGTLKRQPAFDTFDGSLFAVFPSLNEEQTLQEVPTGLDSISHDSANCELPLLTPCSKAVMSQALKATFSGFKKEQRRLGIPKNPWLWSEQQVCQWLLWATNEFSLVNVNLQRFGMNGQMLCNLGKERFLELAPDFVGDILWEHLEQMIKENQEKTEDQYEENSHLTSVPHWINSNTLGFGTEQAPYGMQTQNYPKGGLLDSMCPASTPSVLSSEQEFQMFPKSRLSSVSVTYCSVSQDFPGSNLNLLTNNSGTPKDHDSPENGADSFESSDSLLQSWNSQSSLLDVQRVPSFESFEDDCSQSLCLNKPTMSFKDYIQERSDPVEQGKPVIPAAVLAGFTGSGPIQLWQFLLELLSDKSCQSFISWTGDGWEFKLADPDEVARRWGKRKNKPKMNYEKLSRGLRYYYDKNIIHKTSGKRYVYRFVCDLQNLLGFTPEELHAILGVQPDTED
Conditions: protein: recombinant; tags: N-terminal GST; dsDNA, one strand shown. The method, boiled down: as §1

For a further test, the target named is T9, SPDEF (Homo sapiens, UniProt O95238 1-335).
T9 sequence: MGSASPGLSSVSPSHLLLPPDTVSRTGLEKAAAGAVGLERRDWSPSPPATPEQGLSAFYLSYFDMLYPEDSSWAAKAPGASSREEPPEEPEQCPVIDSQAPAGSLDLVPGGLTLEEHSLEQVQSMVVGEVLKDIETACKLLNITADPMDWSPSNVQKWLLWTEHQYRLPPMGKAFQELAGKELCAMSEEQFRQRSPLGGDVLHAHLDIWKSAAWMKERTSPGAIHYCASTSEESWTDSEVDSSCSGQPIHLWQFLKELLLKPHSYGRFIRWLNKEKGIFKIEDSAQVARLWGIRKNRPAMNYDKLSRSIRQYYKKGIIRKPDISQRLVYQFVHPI
The following applies: protein: recombinant; tags: N-terminal GST; dsDNA, one strand shown. The method, boiled down: as §1

The target of the next test is T10, ETV7 (Homo sapiens, UniProt Q9Y603 1-341).
T10 sequence: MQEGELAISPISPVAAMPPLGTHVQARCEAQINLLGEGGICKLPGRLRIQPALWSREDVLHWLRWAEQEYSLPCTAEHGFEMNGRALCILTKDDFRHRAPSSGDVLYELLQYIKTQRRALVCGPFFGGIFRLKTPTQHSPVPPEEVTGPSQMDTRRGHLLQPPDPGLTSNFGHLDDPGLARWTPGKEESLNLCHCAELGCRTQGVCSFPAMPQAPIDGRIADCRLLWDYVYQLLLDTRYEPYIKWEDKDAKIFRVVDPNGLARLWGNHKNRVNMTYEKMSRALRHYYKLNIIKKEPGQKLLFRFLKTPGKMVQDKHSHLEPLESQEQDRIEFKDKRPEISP
The following applies: protein: recombinant; tags: N-terminal GST; dsDNA, one strand shown. In outline:
as §1

Another test concerns the target T11, ELF5 (Homo sapiens, UniProt Q9UKW6-2 1-255).
T11 sequence: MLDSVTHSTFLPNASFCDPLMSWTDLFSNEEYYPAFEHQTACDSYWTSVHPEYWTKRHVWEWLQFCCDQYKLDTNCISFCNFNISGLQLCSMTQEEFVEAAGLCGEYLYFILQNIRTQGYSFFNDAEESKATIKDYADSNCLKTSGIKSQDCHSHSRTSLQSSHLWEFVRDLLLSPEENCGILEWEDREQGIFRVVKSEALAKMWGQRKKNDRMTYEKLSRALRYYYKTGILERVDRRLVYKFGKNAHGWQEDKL
Conditions: protein: recombinant; tags: N-terminal GST; dsDNA, one strand shown. The method, boiled down: as §1

In the next test the target is T12, ETV3 (Homo sapiens, UniProt P41162-2 1-143).
T12 sequence: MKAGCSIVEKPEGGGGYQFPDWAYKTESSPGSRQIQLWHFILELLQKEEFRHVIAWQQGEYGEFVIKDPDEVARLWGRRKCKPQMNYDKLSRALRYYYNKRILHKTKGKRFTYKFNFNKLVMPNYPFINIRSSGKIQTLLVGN
Conditions: protein: recombinant; tags: N-terminal GST; dsDNA, one strand shown. The method, boiled down:
as §1

The target in a further test is ETV6 (Homo sapiens, UniProt P41212 1-452). Conditions: protein: recombinant; tags: N-terminal GST; dsDNA, one strand shown. The method, boiled down:
as §1

ETV1, sequence (P50549 whole entry): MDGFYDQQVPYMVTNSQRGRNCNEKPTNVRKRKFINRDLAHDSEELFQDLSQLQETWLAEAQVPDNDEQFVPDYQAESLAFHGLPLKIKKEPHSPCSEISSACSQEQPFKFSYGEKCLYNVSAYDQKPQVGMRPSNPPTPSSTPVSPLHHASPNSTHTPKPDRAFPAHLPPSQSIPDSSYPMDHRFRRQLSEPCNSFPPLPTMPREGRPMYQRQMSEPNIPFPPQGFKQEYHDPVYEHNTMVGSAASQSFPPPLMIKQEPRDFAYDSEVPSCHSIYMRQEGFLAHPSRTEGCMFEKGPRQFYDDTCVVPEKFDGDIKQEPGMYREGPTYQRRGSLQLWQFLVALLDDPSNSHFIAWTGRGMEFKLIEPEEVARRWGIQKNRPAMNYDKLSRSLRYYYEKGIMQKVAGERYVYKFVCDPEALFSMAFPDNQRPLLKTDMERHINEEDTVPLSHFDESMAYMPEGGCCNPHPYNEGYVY
ETV5, sequence (P41161 whole entry): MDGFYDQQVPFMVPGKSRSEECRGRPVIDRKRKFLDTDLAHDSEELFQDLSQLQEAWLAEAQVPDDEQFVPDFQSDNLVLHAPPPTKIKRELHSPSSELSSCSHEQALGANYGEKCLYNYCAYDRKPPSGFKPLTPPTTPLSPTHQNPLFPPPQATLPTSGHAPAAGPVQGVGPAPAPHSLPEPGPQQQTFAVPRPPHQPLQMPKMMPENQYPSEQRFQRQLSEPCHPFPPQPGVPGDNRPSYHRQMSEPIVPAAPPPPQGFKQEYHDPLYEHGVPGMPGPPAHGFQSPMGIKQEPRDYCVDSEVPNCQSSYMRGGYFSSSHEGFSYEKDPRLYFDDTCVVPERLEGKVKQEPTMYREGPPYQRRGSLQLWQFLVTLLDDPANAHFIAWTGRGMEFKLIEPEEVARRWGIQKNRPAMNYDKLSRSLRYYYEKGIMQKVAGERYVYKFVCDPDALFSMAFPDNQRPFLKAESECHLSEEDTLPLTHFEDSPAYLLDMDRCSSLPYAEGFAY
ELF4, sequence (Q99607 whole entry): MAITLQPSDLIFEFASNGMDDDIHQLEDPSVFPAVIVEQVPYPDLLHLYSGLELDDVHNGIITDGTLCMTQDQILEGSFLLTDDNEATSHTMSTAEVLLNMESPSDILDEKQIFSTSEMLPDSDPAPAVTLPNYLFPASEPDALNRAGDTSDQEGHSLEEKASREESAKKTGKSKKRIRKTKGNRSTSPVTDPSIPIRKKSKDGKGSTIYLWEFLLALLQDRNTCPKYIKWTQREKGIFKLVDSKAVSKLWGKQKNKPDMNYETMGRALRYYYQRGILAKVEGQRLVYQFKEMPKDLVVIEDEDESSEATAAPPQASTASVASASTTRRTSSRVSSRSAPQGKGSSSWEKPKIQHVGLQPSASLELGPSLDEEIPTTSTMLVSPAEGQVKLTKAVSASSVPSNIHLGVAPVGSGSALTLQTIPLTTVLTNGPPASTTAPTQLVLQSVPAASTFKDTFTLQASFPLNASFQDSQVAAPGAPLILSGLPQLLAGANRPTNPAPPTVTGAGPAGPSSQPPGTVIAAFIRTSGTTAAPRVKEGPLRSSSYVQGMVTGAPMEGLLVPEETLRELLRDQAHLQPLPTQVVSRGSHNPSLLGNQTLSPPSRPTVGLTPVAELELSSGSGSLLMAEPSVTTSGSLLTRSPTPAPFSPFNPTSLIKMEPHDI
ETV6, sequence (P41212 whole entry): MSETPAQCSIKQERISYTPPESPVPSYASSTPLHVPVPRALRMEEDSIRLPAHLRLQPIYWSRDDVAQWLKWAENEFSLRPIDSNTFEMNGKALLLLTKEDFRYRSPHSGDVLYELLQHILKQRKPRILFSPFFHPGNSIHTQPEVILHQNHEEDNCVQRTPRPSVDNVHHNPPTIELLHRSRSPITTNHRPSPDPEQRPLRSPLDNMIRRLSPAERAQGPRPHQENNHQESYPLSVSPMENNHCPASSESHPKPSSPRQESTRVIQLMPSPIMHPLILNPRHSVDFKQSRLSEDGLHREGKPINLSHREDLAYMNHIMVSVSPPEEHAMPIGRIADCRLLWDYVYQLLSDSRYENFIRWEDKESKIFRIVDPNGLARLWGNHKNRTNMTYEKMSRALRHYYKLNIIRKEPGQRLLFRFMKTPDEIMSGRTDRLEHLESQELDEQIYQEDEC

For CAAATA, the binding signal with FEV is 1.14 fold enrichment (6-mer frequency, TF over GST control); with ETV5 it was 1.14 fold enrichment (6-mer frequency, TF over GST control); with HSF1, 1.14 fold enrichment (6-mer frequency, TF over GST control); in the test with SPIC, 1.09 fold enrichment (6-mer frequency, TF over GST control); with ELF4 it was 1.16 fold enrichment (6-mer frequency, TF over GST control); in the test with ELK4, 1.02 fold enrichment (6-mer frequency, TF over GST control). For the same sequence, the binding signal with ETV2 is 1.06 fold enrichment (6-mer frequency, TF over GST control); in the test with ELF3, 1.4 fold enrichment (6-mer frequency, TF over GST control); with CRX, 1.24 fold enrichment (6-mer frequency, TF over GST control); with ETV1, 1.12 fold enrichment (6-mer frequency, TF over GST control); in the test with ERF, 1.23 fold enrichment (6-mer frequency, TF over GST control); in the test with ETV3L it was 1.1 fold enrichment (6-mer frequency, TF over GST control). Besides, the binding signal was 1.14 fold enrichment (6-mer frequency, TF over GST control) with ETS2; 1.09 fold enrichment (6-mer frequency, TF over GST control) with SPDEF; 1.16 fold enrichment (6-mer frequency, TF over GST control) with ETV7; 1.06 fold enrichment (6-mer frequency, TF over GST control) with ELF5; 1.1 fold enrichment (6-mer frequency, TF over GST control) with ETV3; 1.07 fold enrichment (6-mer frequency, TF over GST control) with ETV6.
